Compound activity deposited in PubChem by The Scripps Research Institute Molecular Screening Center.
DAX1 inh-1: DAX1 (NR0B1) inhibitors, primary screen, cell-based, HEK293, Gal4-DAX1, luciferase luminescence. Nuclear receptor subfamily 0 group B member 1 (Homo sapiens), P51843. HEK293 Gal4-DAX1 luciferase reporter. inhibition, % at 6.75 µM. actives 0.99% (n = 340,000). AID 504766, 2011;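 active = inhibition above the mean over all tested compounds plus 3 SD, cut at about 4.2% in these data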;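 note: 0% = DAX1-transfected cells with DMSO and 100% = empty-vector control cells with DMSO; inhibition shows as a rise in luminescence from relieved DAX1 repression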
Target sequence (P51843 207-470 limits assumed): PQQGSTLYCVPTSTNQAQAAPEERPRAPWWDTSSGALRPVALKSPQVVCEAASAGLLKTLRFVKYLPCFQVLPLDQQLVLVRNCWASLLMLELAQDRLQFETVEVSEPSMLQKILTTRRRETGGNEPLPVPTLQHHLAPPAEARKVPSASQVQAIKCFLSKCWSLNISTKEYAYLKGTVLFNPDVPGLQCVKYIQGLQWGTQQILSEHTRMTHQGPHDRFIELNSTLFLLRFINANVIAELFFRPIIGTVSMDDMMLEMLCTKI
hgDAF-12 ag: H. glycines DAF-12 receptor agonists, primary screen, cell-based, luminescence, HEK293, GAL4 fusion, UAS-luciferase | HEK293 GAL4-hgDAF12 UAS-luciferase reporter, agonist luminescence; normalized to butyrate control | activation, % at 6.8 µM | actives 1.8% (n = 370,000);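 active = activation above a cutoff set at the mean of all screened compounds plus 3 SD, cut at about 10% in these data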;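 note: 0% = DMSO wells and 100% = sodium butyrate wells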
ssDAF-12 act: S. stercoralis DAF-12 nuclear receptor activators, primary screen, cell-based, luminescence, HEK293, GRIP1 co-expression, lit1-tk-luc; Nuclear hormone receptor DAF-12 (Strongyloides stercoralis); HEK293 ssDAF-12/GRIP1 lit1-tk-luc reporter; % of 3 µM dafachronic acid response; activation, % at 6.8 µM; actives 1% (n = 370,000); AID 652126, 2013;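 active = activation above the mean over all tested compounds plus 3 SD, cut at about 0.9% in these data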;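 note: 0% = DMSO-only wells and 100% = 3 µM delta7-dafachronic acid wells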
hcDAF-12 act: H. contortus DAF-12 nuclear receptor activators, primary screen, cell-based, luminescence, HEK293, lit1-tk-luc reporter | activation, % at 6.8 µM | HEK293 hcDAF-12 lit1-tk-luc reporter; 0% DMSO, 100% Δ7-dafachronic acid | AID 652067, 2013 | actives 1.4% (n = 370,000);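 active = activation above the mean of all tested compounds plus 3 SD, cut at about 5.5% in these data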;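 note: 100% = response to 3 µM Δ7-dafachronic acid high control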
DAX1 inh-2: DAX1 (NR0B1) inhibitors on StAR promoter, primary screen, cell-based, luminescence, SF-1 (NR5A1), full-length DAX-1; inhibition, % at 6.8 µM; HEK293T StAR-luciferase reporter, SF-1/DAX-1 repression relief; AID 652010, 2013; actives 1.1% (n = 370,000);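 active = inhibition above the mean over all tested compounds plus 3 SD, cut at about 3.6% in these data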;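 note: 0% = DAX-1 cells with DMSO and 100% = cells lacking DAX-1 with DMSO; higher inhibition means more luminescence from relief of DAX-1 repression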
DAX1 inh confirm: DAX1 (NR0B1) inhibitors relieving SF-1 repression, confirmation, cell-based, luminescence, HEK293T, full-length DAX-1, SF-1 activated StAR promoter | shares compounds with DAX1 inh-2 | HEK293T StAR-promoter luciferase reporter, SF-1/DAX-1 repression | inhibition, % at 6.8 µM | AID 652134, 2013 | actives 87% (n = 2,400);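 active = inhibition above the average of every tested compound plus 3 SD, cut at about 3.8% in these data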;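 note: 0% = DAX-1 cells with DMSO and 100% = no DAX-1 control cells with DMSO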
SF1 mutant ctr: StAR reporter signal changes without DAX1, counter-screen for DAX1 inhibitor project, cell-based, luminescence, AF-2 mutant SF-1, transactivation; shares compounds with DAX1 inh-2; HEK293 StAR-luciferase, SF-1 AF2 mutant; inhibition, % at 6.8 µM; actives 78% (n = 2,400);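 active = inhibition above the mean of all tested compounds plus 3 SD, cut at about 3% in these data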;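 note: 0% = DAX-1 transfected cells with DMSO and 100% = cells without DAX-1 with DMSO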
* = called active by the depositor; x = not tested or not shown. Compounds with a hit are over-represented: about 4.1% of the library has one in this group of screens.

SMILES	DAX1 inh-1	hgDAF-12 ag	ssDAF-12 act	hcDAF-12 act	DAX1 inh-2	DAX1 inh confirm	SF1 mutant ctr
CC(C)NC(=O)N[C@H]1CC[C@H](CC(=O)NCc2ccc(Oc3ccccc3)cc2)O[C@@H]1CO	x	2	-1	0	4.5*	0	3
CCC(=O)Nc1ccc(Br)cn1	0	-2	-1	-1	0	x	x
Cc1nnc(C)n1N=Cc1ccc(O)cc1O	x	-2	-1	0	1	x	x
CCc1nc2ccc(C(=O)NCC3CCCCC3)cn2c1N(CCC(C)C)CCN(C)C	x	-1	-1	-2	0	x	x
CC(=O)Nc1nc2ccccc2n1Cc1ccc(Cl)cc1	1	0	-1	-1	-1	x	x
Cc1cc(C)c(C)c(S(=O)(=O)N2CCN(C)CC2)c1C	8.9*	3	0	-2	0	x	x
CCN(CC)CCNC(=O)c1ccc(NC(=O)c2cccc(S(=O)(=O)N3c4ccccc4CC3C)c2)cc1 (stereo unspecified)	0	1	-1	0	2	x	x
Cc1ccnc(NC(=O)c2cccc3ccccc23)c1	0	5	-1	1	2	x	x
c1ccc(Cn2c(-c3ccco3)nc3nc4ccccc4nc32)cc1	2	7	0	1	2	x	x
COc1ccccc1NS(=O)(=O)c1cc(NC(=O)c2ccc(NC(C)=O)cc2)ccc1N1CCOCC1	2	-4	-1	-1	7.0*	10*	0
Cc1ccccc1CC(=O)Nc1nnc(-c2cccnc2)s1	x	4	-2	-1	1	x	x
CC(C)Oc1ccc(S(=O)(=O)N2CCCCC2)cc1NC(=O)CN1C(=O)NC(C)(C2CC2)C1=O (stereo unspecified)	0	-2	-1	-1	4.7*	1	2
CC(C)CN1C(=O)[C@@]2(CC(=O)N(C)C2c2ccccc2)c2cc(-n3cc(CN(C)C)nn3)ccc21 (stereo partly specified)	x	-2	-1	0	0	x	x
O=C(CN1CCN(S(=O)(=O)c2ccc(Cl)cc2)CC1)NCC1(N2CCOCC2)CCCCC1	0	-1	-1	-2	4.7*	1	2
CCCC(=O)N1CCC[C@]2(CC[C@H](CCC#N)O2)C1	x	1	-2	-1	1	x	x
Cc1ccnc(NC(=O)CC(NC(=O)c2ccccc2Cl)c2ccccc2)c1 (stereo unspecified)	3	11*	0	2	6.1*	7.0*	7.0*
COc1ccc(C(CNC(=O)c2cc3c(s2)CCC(C)C3)N2CCCC2)cc1 (stereo unspecified)	0	1	-1	-1	5.8*	5.8*	3.0*
O=C(C(=O)N1CCN(S(=O)(=O)c2ccc(C(F)(F)F)cc2)CC1)c1cccc(C(F)(F)F)c1	x	1	-1	0	0	x	x
Cc1ccnc(NC(=O)c2ccc3c(c2)NC(=O)C(C)S3)c1 (stereo unspecified)	-2	6	0	4	11*	9.2*	3.9*
Cc1ccc(CNC(=O)Nc2ccc(Cl)cc2)cc1	1	3	0	1	5.2*	1	0
CCCC/C=C1/[C@@H](CC)N(Cc2ccc(OC)cc2OC)C2=N[C@@H](c3ccccc3)CC(=O)N21	x	4	-1	-2	x	x	x
CCCCCCCCNC(=O)C1CSCCS(=O)(=O)N1Cc1ccccc1 (stereo unspecified)	x	1	-1	0	-1	x	x
CN1[C@H](Cc2ccccc2)COc2cccc(F)c2S1(=O)=O	x	-1	0	-3	-1	x	x
O=C(NNc1nc2c(F)cc(F)cc2s1)C1=COCCO1	5.6*	6	-1	0	0	x	x
CCCn1c2ccccc2c2cnn(CC(=O)NCCCN3C(C)CCCC3C)c(=O)c21 (stereo unspecified)	-1	2	-1	0	5.6*	-1	-1
SMILES	DAX1 inh-1	hgDAF-12 ag	ssDAF-12 act	hcDAF-12 act	DAX1 inh-2	DAX1 inh confirm	SF1 mutant ctr
COc1ccc2oc(C(=O)Nc3nnc(C)s3)c(C)c2c1	-1	11*	0	3	10*	16*	5.9*
O=C(NCCc1ccccc1)c1ccc([N+](=O)[O-])cc1	-2	10	1	6	5.3*	13*	7.1*
O=c1[nH]c(N/N=C\c2ccc3c(c2)OCO3)nc2ccccc12	3	13*	1	4	4.9*	6.5*	3.3*
Clc1ccc(-c2nc3c4ccccc4ccn3c2Cc2ccccc2)cc1	2	5	0	3	2	x	x
CCCC(=O)Nc1ccc2c(c1)C(=O)N(C)[C@H]1CC[C@@H](CC(=O)OC)O[C@@H]1CO2	x	5	-1	-3	1	x	x
c1ccc(CNc2ccc3ccccc3n2)nc1	0	15*	1.0*	8.0*	7.9*	12*	8.2*
COC(=O)[C@]12C[C@H](CC(=O)NCCCN3CCCC3=O)C(=O)N(Cc3ccc4c(c3)OCO4)C1=C[C@H](C(C)(C)C)O[C@@H]2C	x	-1	-1	0	0	x	x
O=c1[nH]c(COc2ccc(Cl)cc2Cl)nc2ccccc12	1	7	0	0	5.2*	13*	6.8*
COc1ccccc1CNC(=O)NNC(=O)CCn1nc(C)c([N+](=O)[O-])c1C	x	-3	-2	-1	0	x	x
O=C(CCS(=O)(=O)c1ccccc1)N1CCN(c2ccccc2)CC1	1	5	-1	5	9.3*	6.8*	3.7*
Cc1ccc2[nH]c(C)cc(=S)c2c1	0	-1	-2	-3	0	x	x
COc1cc(NC(=O)CCCN2C(=O)NC(C)(C)C2=O)cc(OC)c1	1	-3	-1	0	4.8*	2	0
CCCC(=O)Nc1ccc(Oc2ccc(NC(=O)CCC)cc2)cc1	1	-1	-2	0	0	x	x
